Experimental data: the antibiotic and cytotoxicity screens of Wong et al. (2023)
In all, about 39,000 compounds went through this assay and about 1,500 (3.8%) were called active. The list comes from a sample in which actives are over-represented; it also holds similar structures and randomly drawn compounds.

What follows are compounds tested on HSkMC (human skeletal muscle cells) (assay: cytotoxicity call (relative viability < 0.9)). Conditions: 10 µM.

Structure (SMILES)	cytotoxicity call
Cc1cn(-c2cc(NC(=O)c3ccc(C)c(Nc4nccc(-c5cnccn5)n4)c3)cc(C(F)(F)F)c2)cn1	active
C[C@@H]1CCCCO[C@H](CN(C)CC2CC2)[C@@H](C)CN([C@H](C)CO)C(=O)c2cc(NS(=O)(=O)c3ccc(Cl)cc3)ccc2O1	inactive
c1ccc([C@@H]2Oc3ccccc3[C@@H]3Oc4ccccc4C[C@@H]23)cc1	inactive
NC(=O)N1CCc2n[nH]c(C(=O)N3CCOCC3)c2C1	inactive
COc1ccc(S(=O)(=O)Nc2ccc3c(c2)C(=O)N([C@@H](C)CO)C[C@H](C)[C@@H](CN(C)Cc2ccc(C(F)(F)F)cc2)OCCCC[C@H](C)O3)cc1	inactive
CCNC(=O)c1cc2c(c(-c3cccc(-c4cccc(F)c4)c3)n1)[C@H](CCO)N([S@@](=O)C(C)(C)C)C2	inactive
CCCC#Cc1cnc2c(c1)C(=O)N([C@@H](C)CO)C[C@@H](C)[C@H](CN(C)S(=O)(=O)c1cccc(OC)c1)O2	inactive
C[C@@H]1CCCCO[C@H](CN(C)Cc2ccccc2)[C@@H](C)CN([C@@H](C)CO)C(=O)c2cc(NC(=O)Nc3ccc(C(F)(F)F)cc3)ccc2O1	active
C[C@@H]1CN([C@H](C)CO)S(=O)(=O)c2ccc(-c3cncnc3)cc2O[C@H]1CN(C)C(=O)c1cccc(F)c1	inactive
Cc1nnc(SCC2=C(C(=O)[O-])N3C(=O)C(NC(=O)Cn4cnnn4)C3SC2)s1.[Na+] (stereo unspecified)	inactive
C[C@@H]1CCCCO[C@@H](CN(C)Cc2ccc(C(=O)Nc3ccccc3N)cc2)[C@@H](C)CN([C@H](C)CO)C(=O)c2cc(NC(=O)Nc3ccc(C(F)(F)F)cc3)ccc2O1	active
CC(C)NC(=O)N(C)C[C@@H]1Oc2cc(C#Cc3ccc(F)cc3)ccc2S(=O)(=O)N([C@H](C)CO)C[C@@H]1C	inactive
C[C@@H]1CCCCO[C@@H](CN(C)Cc2ccc(C(F)(F)F)cc2)[C@H](C)CN([C@H](C)CO)C(=O)c2cc(NC(=O)c3ccccc3)ccc2O1	inactive
C=CC[C@@H](CC(=O)N[C@H](CO)Cc1ccccc1)C(=O)N[C@H](COC(=O)[C@@H](CC=C)Cc1ccc(F)cc1)Cc1c[nH]c2ccccc12	inactive
Cc1cc(C(=O)Nc2cccc3c2O[C@@H](CN(C)S(C)(=O)=O)[C@@H](C)CN([C@@H](C)CO)C3=O)n(C)n1	inactive
C[C@@H]1CN([C@@H](C)CO)C(=O)Cc2cc(NC(=O)Nc3ccc(C(F)(F)F)cc3)ccc2O[C@@H]1CN(C)C(=O)Nc1ccc(F)cc1	active
CC(C)NC(=O)Nc1cccc2c1O[C@H](CN(C)Cc1ccc(-c3ccccc3)cc1)[C@H](C)CN([C@@H](C)CO)C2=O	inactive

Structure (SMILES)	cytotoxicity call
C[C@H]1CCCCO[C@@H](CN(C)Cc2ccc(C(F)(F)F)cc2)[C@@H](C)CN([C@@H](C)CO)C(=O)c2cc(NC(=O)Nc3ccc(C(F)(F)F)cc3)ccc2O1	active
C[C@@H]1CN([C@H](C)CO)C(=O)c2cc(NC(=O)Nc3ccc(C(F)(F)F)cc3)ccc2O[C@@H]1CN(C)S(=O)(=O)c1ccc(F)cc1	active
CCN(CC)S(=O)(=O)c1nnc[nH]1	inactive
C[C@@H]1CN([C@H](C)CO)C(=O)c2cccc(NC(=O)Nc3ccc(F)cc3)c2O[C@H]1CN(C)C(=O)Nc1cccc2ccccc12	inactive
C[C@H]1CN([C@@H](C)CO)C(=O)CCCn2nncc2CO[C@H]1CN(C)S(=O)(=O)c1cn(C)cn1	inactive
C[C@H]1CN([C@@H](C)CO)C(=O)Cc2cc(NS(=O)(=O)c3ccc(Cl)cc3)ccc2O[C@H]1CN(C)C(=O)Nc1ccc(C(F)(F)F)cc1	inactive
COc1ccc(S(=O)(=O)Nc2ccc3c(c2)C(=O)N([C@H](C)CO)C[C@@H](C)[C@@H](CN(C)Cc2ccncc2)O3)cc1	inactive
C[C@H](CO)N1C[C@H](C)[C@H](CN(C)CC2CCCCC2)Oc2c(NC(=O)Nc3ccc(F)cc3)cccc2C1=O	inactive
Nc1ccc2oc3c(c2c1)CCCC3	inactive
C[C@@H]1CN([C@@H](C)CO)C(=O)c2cccc(NC(=O)Nc3ccc(F)cc3)c2O[C@@H]1CN(C)Cc1ccc(Cl)c(Cl)c1	active
Cc1ccc(S(=O)(=O)N(C)C[C@H]2OCCCC[C@H](C)Oc3ccc(NS(=O)(=O)c4ccc(F)cc4)cc3C(=O)N([C@@H](C)CO)C[C@@H]2C)cc1	inactive
C[C@@H]1CN([C@H](C)CO)S(=O)(=O)c2ccc(-c3ccc(C(=O)N(C)C)cc3)cc2O[C@@H]1CN(C)C(=O)C1CC1	inactive
C[C@H]1CN([C@@H](C)CO)C(=O)c2cccc(NC(=O)c3ccc(-c4nccs4)cc3)c2O[C@H]1CN(C)Cc1ccc(Oc2ccccc2)cc1	inactive
C[C@@H]1CN([C@@H](C)CO)C(=O)c2cc(NC(=O)C3CC3)ccc2O[C@H]1CN(C)C(=O)Nc1ccc2c(c1)OCO2	inactive
C[C@@H]1CN([C@@H](C)CO)C(=O)c2cccc(NC(=O)c3cnccn3)c2O[C@@H]1CN(C)CC1CCCCC1	inactive
CC1=C(CCC(=O)O)c2cc3[nH]c(cc4nc(cc5[nH]c(cc1n2)c(C)c5C(C)O)C(C)=C4C(C)O)c(C)c3CCC(=O)O (stereo unspecified)	inactive
CNC(=O)C(=O)Nc1cc(Cl)ccc1C#N	inactive
